Bioassay records from PubChem.
In the library only some 3.7% were active in any assay of this set; here they are far more common.
HTT aggregate: reduces HttQ103-GFP aggregates in PC12 cells; PC12 HttQ103-GFP aggregates, Acumen cytometry, 40 h; Potency, µM (doses to about 46.1 µM), for the others: at the highest dose activity change, negative = inhibition, hits mostly inhibitors; AID 1688; hit rate 1.1% among 220,000; note: % is set by controls: 0 for no effect and ±100 for the full control effect; nearly all actives have a fitted effect of over 60% in size
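Read-out: GFP aggregate count by laser scanning cytometer (488 nm excitation, 500-530 nm emission, 1–25 µm objects >6 SD above background). Cells: PC12, inducible HTTex1-Q103-GFP, 100 nM tebufenozide; compounds titrated.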
Tau fluor cs: counter-screen for tau fibril formation inhibitors; tau K18 P301L Alexa594 fluorescence, heparin fibrillization; Potency, µM (doses to about 57.7 µM), without a hit: at the highest dose activity change, negative = decrease; hit rate 0.93% among 280,000; note: % is set by controls: 0 for no effect and ±100 for the full control effect; nearly all actives have a fitted effect of over 55% in size
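Human tau K18 P301L (15 uM unlabeled, 0.24 uM Alexa 594-labeled) in 100 mM sodium acetate pH 7 with 20 uM heparin, 6 hr at 37 C. ThT 30 uM added, 1 hr ambient; Alexa 594 FP and total fluorescence read at 555/632 nm.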
HTT cytoprotect: Huntington cell model cytoprotection by ATP luminescence; PC12 HTT-Q103 induced, cytoprotection, ATP luminescence, 40 h; Potency, µM (titrated, usually from 56.4 µM), without a hit: cytoprotection (ATP increase), usual class: activators; hit rate 0.14% among 230,000; AID 1471; note: % of control where 0% means no effect; nearly all actives have a fitted effect of over 45% in size
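Rat PC12, Q103 Htt exon1-GFP fusion, ecdysone promoter; tebufenozide inducer 100 nM final; compound titration; qHTS, 1500 cells/well; ATPlite luminescent read.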
Tau fibril ThT: inhibitors of human tau fibril formation, thioflavin T binding. P10636. recombinant tau K18 P301L (four-repeat tau fragment), heparin-induced fibrillization, ThT fluorescence. Potency, µM (series often up to 57.4 µM), for inactives: top-dose activity, negative = inhibition, usual class: inhibitors. hit rate 2.1% among 270,000. AID 1460; note: % is set by controls: 0 for no effect and ±100 for the full control effect; nearly all actives have a fitted effect of over 55% in size
Target sequence (P10636 561-689 P618L limits assumed): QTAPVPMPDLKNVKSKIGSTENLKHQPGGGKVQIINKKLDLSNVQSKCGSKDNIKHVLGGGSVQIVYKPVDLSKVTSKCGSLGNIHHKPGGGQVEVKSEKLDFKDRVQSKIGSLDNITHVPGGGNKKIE
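K18 P301L tau (15 uM + 0.24 uM Alexa 594-tagged), heparin 20 uM, NaOAc pH 7, 6 h 37 C; ThT 30 uM, 1 h RT, ex 450/em 510 nm.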
Tau fibril FP: tau fibrillization inhibition (FP). P10636. K18 P301L tau heparin fibrillization, Alexa594 FP, 6 h. Potency, µM (top dose mostly 57.7 µM), inactives show top-dose activity, negative = inhibition, usual class: inhibitors. hit rate 0.39% among 280,000; note: % is set by controls: 0 for no effect and ±100 for the full control effect; nearly all actives have a fitted effect of over 55% in size
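Quantitative HTS format: compounds meet 15 uM recombinant K18 P301L tau and Alexa 594-tau tracer in 100 mM sodium acetate pH 7; 20 uM heparin triggers fibrillization at 37 C over 6 hr; FP gives the signal.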
Active calls of the source: *; ? = inconclusive; / = no result given; ! = not active in a repeat; [ ] = dose if it differs, or a comment. Calls come from the whole dose curve; as a rule, active = well fitted curve in the direction sought with a large enough effect; inconclusive = small, poorly fitted or top-dose-only effect, or another doubt; inactive = no such curve, though single readings can be large; an effect the other way counts as inactive or inconclusive. Potency is the fitted concentration of half-maximal effect.

SMILES	HTT aggregate	Tau fluor cs	HTT cytoprotect	Tau fibril ThT	Tau fibril FP
COc1cc(/C=C(/C(=O)c2cccs2)c2nc3ccccc3[nH]2)cc(OC)c1O	-17%[9.22 µM]	?	-55%	14µM*	-2%
Fc1ccc(-c2nc(-c3cccs3)c(-c3cccs3)[nH]2)cc1	/	?	/	-7%	11%
NC(=NCc1ccc(Cl)cc1Cl)NC(=O)c1nc(Cl)c(N)nc1N	/	-26%	3%	?	7%
CC(C)CNc1cc(NC2CCCCC2)c2c3c(onc13)-c1ccccc1C2=O	/	?	/	?	6%
CCCCC1C(=O)N(c2ccccc2)N(c2ccc(O)cc2)C1=O (stereo not given)	/	-25%	2.2µM*	16µM*	?
Cc1ccccc1N=C1NN=C(c2ccccc2F)CS1	-32%	-30%	-1%[10 µM]	28µM*	?
COc1ccc(C(c2c[nH]c3ccccc23)c2c[nH]c3ccccc23)cc1O	-27%	14µM*[quencher]	-38%	?	?
Cc1c(C(=O)N(C)Cc2ccccc2)oc2ccc(S(=O)(=O)N3CCCC3)cc12	11µM*	-5%	-77%	?	3%
COc1ccc(C2C(C#N)=C(N)Oc3c2sc2nc(C)cc(C)c32)cc1 (stereo not given)	6%	?	5%	25µM*	?
COC(=O)N/N=C/c1cc(N=Nc2ccccc2Cl)ccc1O	-16%[9.22 µM]	?	-37%[10 µM]	1.6µM*	-2%
O=C(Nc1nc(-c2ccccc2)cs1)c1cccs1	?	-17%	-25%	-3%	-9%
Cc1nn(-c2ccc(F)cc2)c(-n2cccc2)c1C(=O)NCCCN1CCN(c2cccc(Cl)c2)CC1	/	-18%	/	?	-1%
CC1=NN(c2ccccc2)C(=O)/C1=C/C=C/C=C/N(C)C	?	-27%	-61%	16µM*	-5%
O=C1NC(=S)N/C1=C/c1cccc([N+](=O)[O-])c1O	-8%	?	-4%	4.5µM*	-8%
COc1ccc(C(=O)Nc2ccc(N3CCCC3)cc2)cc1	-4%	16µM*[quencher]	-28%	7.9µM*	7%
Oc1cccc2c(NC(=S)Nc3ccc(OC(F)F)cc3)cccc12	13µM*	16µM*[quencher]	-21%[10 µM]	11µM*	?
COc1ccccc1-[n+]1c(C)cc(/C=C2\Sc3ccccc3N2C)cc1C	0.89µM*	-25%	-80%[10 µM]	?	3%
Cc1ccc(S(=O)(=O)NNc2ccccc2)c(C)c1	-16%	-14%	8%[10 µM]	22µM*	?
O=C(N/N=C/c1sc2ccccc2c1O)c1cccc2ccccc12	1.4µM*	?	-87%[10 µM]	10µM*	-13%
C=C(C(C)=O)C(O)c1ccco1 (stereo not given)	/	-24%	/	28µM*	?
CC(C)CCCCCCNC(=S)Nc1ccc(S(=O)(=O)N2CCOCC2)cc1	?	?	-6%[10 µM]	15%	25µM*
CCOC(=O)c1ccc(Nc2cc(C)nc(-c3ccccc3O)n2)cc1	-15%	?	-30%	?	10µM*
COc1cccc(CN(C(=O)c2oc3cc(C)ccc3c2C)C2CCS(=O)(=O)C2)c1 (stereo not given)	/	-17%	/	-14%	8%
Cc1nc2cc(N=NC3=C(O)CCCC3=O)ccc2s1	?	-26%	-26%[10 µM]	16µM*	-4%
COc1ccc(N2C(=O)CC3(CCCC3)CC2=O)cc1	15%	8%	3.2µM*	10%	-6%
SMILES	HTT aggregate	Tau fluor cs	HTT cytoprotect	Tau fibril ThT	Tau fibril FP
COc1ccc(N2CCC(CNC(=S)Nc3c(C)cc(C)cc3C)C2)cc1 (stereo not given)	3%[9.22 µM]	-27%	-18%[10 µM]	?	4%
Cc1cccc(NC(=S)N=Nc2c(O)n(CN3CCOCC3)c3ccccc23)c1C	?	11µM*[quencher]	-64%[10 µM]	?	-5%
CO/N=C(\C(=O)N[C@@H]1C(=O)N2C(C(=O)O)=C(CSc3nc(=O)c(O)nn3C)CS[C@@H]12)c1csc(N)n1	/	/	4%[1.9 µM]	/	/
COC(=O)Nc1sc2c(c1C(=O)NC1CC1)CCCCCC2	-16%	-7%	-15%	-10%	2%
CCCCCCCC/C=C\CCCCCCCC(=O)NCCc1ccc(O)c(O)c1	/	14µM*![quencher]	-73%	?	?
O=[N+]([O-])c1ccc(-c2c[nH]c(=S)[nH]2)cc1	11%[9.22 µM]	?	22%[10 µM]	25µM*	?
Cc1nc(Nc2c(Cl)cccc2Cl)sc1C(=O)Nc1ccccc1	11µM*	-14%	-15%[10 µM]	-10%	-1%
O=C(c1cnccn1)N1CCC2(CC1)CN(Cc1cc(C(F)(F)F)cc(C(F)(F)F)c1)C2	/	/	8%	/	/
O=C(Nc1ccc(N2CCCC2)c(Cl)c1)c1ccc([N+](=O)[O-])o1	-15%	14µM*[quencher]	?	8.9µM*	-3%
Cc1cc(NCc2ccccc2)nc(-c2ccccc2O)n1	?	13µM*[quencher]	-48%	?	?
O=S(=O)(Nc1cccnc1)c1ccccc1	4%	-5%	-25%	-1%	1%
Cc1[nH]c2c(ccc3cccnc32)c1C	-12%[9.22 µM]	-19%	4%[10 µM]	?	-1%
COc1ccc(/C=C/c2nc(C#N)c(NCCc3ccc(OC)c(OC)c3)o2)cc1OC	/	?	/	?	2%
Cc1cc(-c2ccc(N=Nc3c(S(=O)(=O)O)cc4cc(S(=O)(=O)O)cc(N)c4c3O)c(C)c2)ccc1N=Nc1c(S(=O)(=O)O)cc2cc(S(=O)(=O)O)cc(N)c2c1O	0.02µM*	/	-23%	/	/
C=CCn1c(-c2ccc(OC)cc2)nc2ccccc21	11µM*	-10%	-28%[10 µM]	?	-2%
C[C@@H](CN1CCC(Cc2ccccc2)CC1)[C@H](O)c1ccc(O)cc1	/	/	-4%[1.9 µM]	/	/
N#Cc1nc(-c2cccc3ccccc23)oc1NCC1CCCO1 (stereo not given)	-7%[9.22 µM]	16µM*[quencher]	-12%[10 µM]	?	?
CCOc1ccc(C(=O)c2cccs2)cc1	-32%	-5%	-11%	-5%	-4%
Cc1ccc(S(=O)(=O)NNC(=O)c2cccs2)c(C)c1	-3%	-6%	/	-5%	-1%
Cc1ccc(Cl)cc1N1CCN(C(=O)Cn2cnc3sc(C)c(S(=O)(=O)N4CCC(C)CC4)c3c2=O)CC1	/	-24%	/	?	-9%
O=C(O)CCc1ccc(-c2ccccc2)[nH]1	/	/	1%[10 µM]	/	/
Cc1ccc2[nH]c(=O)c(C(c3nnnn3Cc3ccccc3)N3CCc4ccccc43)cc2c1 (stereo not given)	3%	?	-11%[10 µM]	20µM*	?
CC(C)(C)c1ccc(OCC2CO2)cc1 (stereo not given)	/	/	-18%	/	/
